# Inconclusive results are not listed. Where a call stands in place of a potency, no number is given. Unmarked numbers belong to inactive results. Calls of active or inactive are those of the source. Calls follow the shape of the dose curve; as a rule, active = well fitted inhibition curve with a large enough effect; inconclusive = small, poorly fitted or top-dose-only effect; inactive = no such curve, though single readings can be large or run the other way.
# Target: Rap guanine nucleotide exchange factor 4 (Homo sapiens) (UniProt Q8WZA2)
# Experiment: Confirmatory qHTS for antagonist of cAMP-regulated guanine nucleotide exchange factor 4 (EPAC2) (AID 1645885); also: nearly all actives have a fitted effect of over 25% in size; also: potency is read from the fitted curve at half-maximal effect
# Details: EPAC2 Rap1B-BODIPY-GDP exchange fluorescence, biochemical; series mostly up to 12.7 µM
# Sequence of Rap guanine nucleotide exchange factor 4 (Homo sapiens) (Q8WZA2 whole entry, looked up): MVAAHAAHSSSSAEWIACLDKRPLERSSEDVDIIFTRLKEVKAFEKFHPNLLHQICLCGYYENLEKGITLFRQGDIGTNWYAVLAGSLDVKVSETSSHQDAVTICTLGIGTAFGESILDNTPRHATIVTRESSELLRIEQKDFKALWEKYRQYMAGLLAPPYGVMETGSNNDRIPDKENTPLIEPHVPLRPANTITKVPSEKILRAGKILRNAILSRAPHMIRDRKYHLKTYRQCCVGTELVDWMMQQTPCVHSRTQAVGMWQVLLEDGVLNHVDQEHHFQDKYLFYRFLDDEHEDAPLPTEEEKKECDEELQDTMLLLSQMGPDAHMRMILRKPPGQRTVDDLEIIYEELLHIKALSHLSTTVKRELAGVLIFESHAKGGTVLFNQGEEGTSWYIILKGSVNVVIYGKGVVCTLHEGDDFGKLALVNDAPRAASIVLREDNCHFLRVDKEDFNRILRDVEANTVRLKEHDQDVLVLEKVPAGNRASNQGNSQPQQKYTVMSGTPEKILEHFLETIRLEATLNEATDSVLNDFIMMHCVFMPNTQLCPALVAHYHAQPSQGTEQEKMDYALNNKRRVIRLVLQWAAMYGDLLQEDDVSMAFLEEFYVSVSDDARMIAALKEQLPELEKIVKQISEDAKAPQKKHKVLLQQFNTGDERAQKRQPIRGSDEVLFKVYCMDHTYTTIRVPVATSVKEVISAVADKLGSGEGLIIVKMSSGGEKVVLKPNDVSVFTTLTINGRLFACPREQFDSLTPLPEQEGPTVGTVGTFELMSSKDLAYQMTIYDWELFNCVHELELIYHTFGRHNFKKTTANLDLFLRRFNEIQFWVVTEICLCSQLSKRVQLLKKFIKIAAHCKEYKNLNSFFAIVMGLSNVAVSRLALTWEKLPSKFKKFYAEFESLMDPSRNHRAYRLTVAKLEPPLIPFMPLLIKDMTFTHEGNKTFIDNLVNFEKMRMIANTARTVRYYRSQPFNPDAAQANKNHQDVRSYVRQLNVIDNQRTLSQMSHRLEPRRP
Compound,Potency,outcome
COc1ccccc1CN(C)CC(=O)Nc1ccc(Cl)cc1F,inactive,
Cc1cc(Br)cc(C=Nc2ccc(N3CCOCC3)cc2)c1O,inactive,
c1ccc(NN(Cc2ccccn2)c2ccccc2)cc1,inactive,
CN(C)c1ccc(/C=C/c2c3c(nc4ccccc24)CCCC3)cc1,inactive,
CCCCN(CCCC)c1ccc(/C=C/c2ccnc3ccccc23)cc1,inactive,
O=S(=O)(Nc1ccccc1N1CCCCC1)c1ccccc1,inactive,
COc1ccc(C(=S)N2CCOCC2)cc1OC(=O)c1ccccc1Cl,inactive,
Cc1oc2cc(Br)c(O)c(Br)c2c1C(=O)c1ccccc1,inactive,
CN(C)c1ccc(/C=C/c2sc3ccccc3[n+]2CCCCBr)cc1,inactive,
COCc1ccccc1C1=CC(=O)C[C@H](c2ccc(F)cc2)C1,inactive,
Cc1ccc(C)c(NC(=O)N2CCN3CCCCC3C2)c1 (centres undefined),inactive,
O=C(CCn1c(=O)oc2ccccc21)N(Cc1ccccc1)c1ccccc1,inactive,
O=C(NCc1ccccc1F)c1ccc(CN2CC(=O)N3CCCCC3C2=O)cc1 (centres undefined),inactive,
O=C(Nc1ccccc1OCc1ccccc1)c1ccccc1Br,1.51 µM (active),
Cc1onc(-c2ccc3c(c2)OCO3)c1-c1ccc2[nH]ccc2c1,inactive,
O=C(O)CSCC(=O)N(Cc1ccccc1)c1nc(-c2ccccc2)c(-c2ccccc2)s1,67.5 µM (active),

Compound,Potency,outcome
O=C(N/N=C\c1c(O)ccc2ccccc12)c1ccc(S(=O)(=O)N2CCCCC2)cc1,inactive,
COc1cc2c(cc1NC(=O)C(C)Oc1ccc(Cl)cc1Cl)oc1ccccc12 (centres undefined),inactive,
COc1ccc([N+](=O)[O-])cc1-c1nc2ccccc2nc1-c1ccccc1,0.0301 µM (active),
Cc1cccc(CNC(=O)c2ccc(-c3nc(CS(=O)(=O)c4ccccc4)c(C)o3)cc2)c1,inactive,
OC(c1ccc2ccccc2n1)c1c(Cl)cccc1Cl (centres undefined),inactive,
Cc1ccc(-c2noc(-c3nnn(CC(=O)Nc4cc(Cl)ccc4C)c3N)n2)cc1,,inactive [at 12.7 µM]
O=S(=O)(Nc1ccccc1N1CCCCC1)c1cccs1,19 µM (active),
Cc1ccc(CNc2cc(C)nc3nc(-c4ccc(C)cc4)nn23)cc1,inactive,
C=Nc1ccc(/C=C/c2ccnc3ccccc23)cc1,inactive,
CCCCCCOC(=O)C(C#N)c1nc2ccccc2nc1N1CCCCC1 (centres undefined),inactive,
CCOc1cc(-c2ccc(OC(=O)c3ccc(OC)cc3)c(OC)c2)cc(=O)c2c(C)oc(C)c12,inactive,
CSc1ccc(S(=O)(=O)NCC(=O)OCC(=O)N(C)Cc2ccccc2)cc1[N+](=O)[O-],inactive,
CCOc1cc(CNc2ccc(O)cc2)ccc1OCc1ccc(Cl)cc1,inactive,
CCCCN(CCC#N)c1ccc(/C=C/c2ccnc3ccccc23)cc1,inactive,
Cc1cc2ccccn2c1C(=O)c1ccc(Cl)c([N+](=O)[O-])c1,inactive,
COc1ccc(C(NC(=O)c2cc(OC)ccc2OC)c2ccccc2)cc1 (centres undefined),inactive,

# Target: Rap guanine nucleotide exchange factor 3 (Homo sapiens) (UniProt O95398)
# Experiment: Counterscreen qHTS for antagonist of cAMP-regulated guanine nucleotide exchange factor 3 (EPAC1) (AID 1645888);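 also: fluorescence loss as bound BODIPY-GDP is released from Rap1B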
# Details: Rap1B-BODIPY-GDP nucleotide exchange, fluorescence; series mostly up to 154 µM
# Method in brief: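 Rap1B–BODIPY-GDP (250 nM) with 50 uM GDP; compounds pin-transferred to 9.74 nM–152 uM final (activator) or from 7.32 nM upwards (inhibitor). Fluorescence Ex/Em 480/540 nm read at 5 and 30 min, then after adding cAMP or buffer, at room temperature.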
# Sequence of Rap guanine nucleotide exchange factor 3 (Homo sapiens) (O95398 whole entry, looked up): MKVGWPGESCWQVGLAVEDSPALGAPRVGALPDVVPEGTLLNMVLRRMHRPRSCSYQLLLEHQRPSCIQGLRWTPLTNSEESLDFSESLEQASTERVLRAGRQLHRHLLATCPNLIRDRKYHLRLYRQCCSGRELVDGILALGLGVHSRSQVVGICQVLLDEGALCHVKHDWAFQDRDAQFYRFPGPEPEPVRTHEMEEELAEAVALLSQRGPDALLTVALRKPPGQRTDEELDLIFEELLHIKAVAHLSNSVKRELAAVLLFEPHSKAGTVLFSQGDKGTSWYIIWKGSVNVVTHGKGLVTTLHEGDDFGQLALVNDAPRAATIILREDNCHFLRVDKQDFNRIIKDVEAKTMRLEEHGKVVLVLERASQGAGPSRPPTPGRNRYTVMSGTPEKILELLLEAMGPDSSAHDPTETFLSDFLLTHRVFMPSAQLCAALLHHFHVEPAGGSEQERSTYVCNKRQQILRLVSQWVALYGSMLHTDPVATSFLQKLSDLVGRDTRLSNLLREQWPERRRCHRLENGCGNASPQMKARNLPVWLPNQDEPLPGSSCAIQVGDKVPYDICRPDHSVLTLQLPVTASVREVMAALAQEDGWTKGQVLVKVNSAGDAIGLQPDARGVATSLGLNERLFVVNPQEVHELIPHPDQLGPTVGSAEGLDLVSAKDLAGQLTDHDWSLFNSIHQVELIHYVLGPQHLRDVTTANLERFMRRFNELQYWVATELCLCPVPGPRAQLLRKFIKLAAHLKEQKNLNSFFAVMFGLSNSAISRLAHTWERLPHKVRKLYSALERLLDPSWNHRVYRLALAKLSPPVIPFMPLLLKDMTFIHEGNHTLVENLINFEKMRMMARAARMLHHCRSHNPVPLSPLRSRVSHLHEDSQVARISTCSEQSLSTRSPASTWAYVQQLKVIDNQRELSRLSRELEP
Compound,Potency,"activity change, negative = inhibition"
COc1ccccc1CN(C)CC(=O)Nc1ccc(Cl)cc1F,inactive,
Cc1cc(Br)cc(C=Nc2ccc(N3CCOCC3)cc2)c1O,inactive,
c1ccc(NN(Cc2ccccn2)c2ccccc2)cc1,inactive,
O=S(=O)(Nc1ccccc1N1CCCCC1)c1ccccc1,inactive,
Cc1oc2cc(Br)c(O)c(Br)c2c1C(=O)c1ccccc1,inactive,
COCc1ccccc1C1=CC(=O)C[C@H](c2ccc(F)cc2)C1,inactive,
Cc1ccc(C)c(NC(=O)N2CCN3CCCCC3C2)c1 (centres undefined),inactive,
O=C(NCc1ccccc1F)c1ccc(CN2CC(=O)N3CCCCC3C2=O)cc1 (centres undefined),inactive,
O=C(Nc1ccccc1OCc1ccccc1)c1ccccc1Br,inactive,
O=C(O)CSCC(=O)N(Cc1ccccc1)c1nc(-c2ccccc2)c(-c2ccccc2)s1,inactive,
O=C(N/N=C\c1c(O)ccc2ccccc12)c1ccc(S(=O)(=O)N2CCCCC2)cc1,,-15.1% [at 30.8 µM]
COc1cc2c(cc1NC(=O)C(C)Oc1ccc(Cl)cc1Cl)oc1ccccc12 (centres undefined),inactive,
COc1ccc([N+](=O)[O-])cc1-c1nc2ccccc2nc1-c1ccccc1,inactive,
Cc1cccc(CNC(=O)c2ccc(-c3nc(CS(=O)(=O)c4ccccc4)c(C)o3)cc2)c1,inactive,
OC(c1ccc2ccccc2n1)c1c(Cl)cccc1Cl (centres undefined),inactive,
Cc1ccc(-c2noc(-c3nnn(CC(=O)Nc4cc(Cl)ccc4C)c3N)n2)cc1,inactive,
O=S(=O)(Nc1ccccc1N1CCCCC1)c1cccs1,inactive,
Cc1ccc(CNc2cc(C)nc3nc(-c4ccc(C)cc4)nn23)cc1,inactive,
CCCCCCOC(=O)C(C#N)c1nc2ccccc2nc1N1CCCCC1 (centres undefined),inactive,
CCOc1cc(CNc2ccc(O)cc2)ccc1OCc1ccc(Cl)cc1,inactive,
Cc1cc2ccccn2c1C(=O)c1ccc(Cl)c([N+](=O)[O-])c1,inactive,
COc1ccc(C(NC(=O)c2cc(OC)ccc2OC)c2ccccc2)cc1 (centres undefined),inactive,

# From PubChem BioAssay (NCATS)
